In all, about 5,500 compounds went through this assay and about 2,000 (36%) were called active. Not shown: some 18% with an inconclusive outcome. Cut-off read from the data, not from the text of the source: active = normalized growth mostly below about 0.91 (no sharp cut-off); inconclusive = no clear call, values can overlap the other calls; inactive = mostly above about 0.92. The list shows a part of the results.
Assay: chemical genetic growth profiling, strain panel (AID 1159580);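 note: tested at 20 µM; growth read once vehicle control cultures reached saturation at 30 °C; 1 = growth at the plate median or of vehicle wells; lower values mean less growth of the strain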
Conditions: growth OD

Measured: normalized growth

COc1ccc(C2CC(=O)c3ccc(OC)cc3O2)cc1 (centres undefined)
active: S. cerevisiae deletion strains, locus YKR001C, strain vps1, hits give low values 0.876 | S. cerevisiae deletion strains, locus YLR113W, strain HOG1, hits give low values 0.851 | S. cerevisiae deletion strains, locus YLR221C, strain rsa3, hits give low values 0.899 | S. cerevisiae deletion strains, locus YLR258W, strain gsy2, hits give low values 0.91 | S. cerevisiae deletion strains, locus YLR268W, strain sec22, hits give low values 0.832 | S. cerevisiae deletion strains, locus YLR320W, strain mms22, hits give low values 0.742 | S. cerevisiae deletion strains, locus YLR330W, strain CHS5, hits give low values 0.844 | S. cerevisiae deletion strains, locus YLR342W, strain FKS1 (second series), hits give low values 0.705 | S. cerevisiae deletion strains, locus YLR418C, strain cdc73, hits give low values 0.66 | S. cerevisiae deletion strains, locus YML032C, strain rad52, hits give low values 0.889 | S. cerevisiae deletion strains, locus YML120C, strain ndi1, hits give low values 0.869 | S. cerevisiae deletion strains, locus YMR205C, strain PFK2, hits give low values 0.842 | S. cerevisiae deletion strains, locus YMR263W, strain SAP30, hits give low values 0.869 | S. cerevisiae deletion strains, locus YNL071W, strain lat1, hits give low values 0.727 | S. cerevisiae deletion strains, locus YNL153C, strain GIM3, hits give low values 0.847 | S. cerevisiae deletion strains, locus YNL183C, strain NPR1, hits give low values 0.802 | S. cerevisiae deletion strains, locus YNL233W, strain BNI4, hits give low values 0.804 | S. cerevisiae deletion strains, locus YNL307C, strain MCK1, hits give low values 0.668 | S. cerevisiae deletion strains, locus YOL006C, strain TOP1, hits give low values 0.394 | S. cerevisiae deletion strains, locus YOR083W, strain WHI5, hits give low values 0.865 | S. cerevisiae deletion strains, locus YOR184W, strain ser1, hits give low values 0.799 | S. cerevisiae deletion strains, locus YOR270C, strain vph1, hits give low values 0.675 | S. cerevisiae deletion strains, locus YOR290C, strain snf2, hits give low values 0.822 | S. cerevisiae deletion strains, locus YPL051W, strain arl3, hits give low values 0.887 | S. cerevisiae deletion strains, locus YPL055C, strain LGE1, hits give low values 0.754 | S. cerevisiae deletion strains, locus YPL078C, strain atp4, hits give low values 0.888 | S. cerevisiae deletion strains, locus YPR163C, strain tif3, hits give low values 0.797 | S. cerevisiae deletion strains, locus YPR167C, strain met16, hits give low values 0.889 | S. cerevisiae deletion strains, strain wtn01, hits give low values 0.887 | S. cerevisiae strains, strain wild type, hits give low values 0.89
inactive: S. cerevisiae deletion strains, locus YKL068W, hits give low values 0.97 | S. cerevisiae deletion strains, locus YKL085W, strain MDH1 (second series), hits give low values 0.982 | S. cerevisiae deletion strains, locus YKL085W, strain MDH1, hits give low values 0.982 | S. cerevisiae deletion strains, locus YKL160W, strain elf1, hits give low values 0.908 | S. cerevisiae deletion strains, locus YKL190W, strain CNB1, hits give low values 0.948 | S. cerevisiae deletion strains, locus YKR026C, strain gcn3, hits give low values 0.931 | S. cerevisiae deletion strains, locus YKR091W, strain srl3, hits give low values 0.968 | S. cerevisiae deletion strains, locus YLL001W, strain dnm1, hits give low values 0.938 | S. cerevisiae deletion strains, locus YLL026W, hits give low values 0.932 | S. cerevisiae deletion strains, locus YLL041C, strain sdh2, hits give low values 0.958 | S. cerevisiae deletion strains, locus YLR027C, strain aat2, hits give low values 0.93 | S. cerevisiae deletion strains, locus YLR039C, strain RIC1, hits give low values 0.811 | S. cerevisiae deletion strains, locus YLR058C, strain SHM2, hits give low values 0.901 | S. cerevisiae deletion strains, locus YLR102C, strain apc9, hits give low values 0.951 | S. cerevisiae deletion strains, locus YLR262C, strain YPT6 (second series), hits give low values 0.912 | S. cerevisiae deletion strains, locus YLR262C, strain YPT6, hits give low values 0.872 | S. cerevisiae deletion strains, locus YLR342W, strain FKS1, hits give low values 0.936 | S. cerevisiae deletion strains, locus YLR357W, strain rsc2, hits give low values 0.902 | S. cerevisiae deletion strains, locus YLR370C, strain arc18, hits give low values 0.947 | S. cerevisiae deletion strains, locus YLR371W, strain rom2, hits give low values 0.938 | S. cerevisiae deletion strains, locus YLR384C, strain iki3, hits give low values 0.952 | S. cerevisiae deletion strains, locus YML016C, strain PPZ1, hits give low values 0.959 | S. cerevisiae deletion strains, locus YML124C, strain tub3, hits give low values 0.952 | S. cerevisiae deletion strains, locus YMR058W, strain fet3, hits give low values 0.932 | S. cerevisiae deletion strains, locus YMR078C, strain ctf18, hits give low values 0.93 | S. cerevisiae deletion strains, locus YMR125W, strain sto1, hits give low values 0.967 | S. cerevisiae deletion strains, locus YMR129W, hits give low values 0.956 | S. cerevisiae deletion strains, locus YMR223W, strain ubp8, hits give low values 0.92 | S. cerevisiae deletion strains, locus YMR231W, strain pep5, hits give low values 0.993 | S. cerevisiae deletion strains, locus YMR307W, strain GAS1, hits give low values 0.649 | S. cerevisiae deletion strains, locus YNL067W, strain RPL9B, hits give low values 0.87 | S. cerevisiae deletion strains, locus YNL128W, strain TEP1, hits give low values 0.9 | S. cerevisiae deletion strains, locus YNL209W, strain ssb2, hits give low values 0.965 | S. cerevisiae deletion strains, locus YNL248C, strain rpa49, hits give low values 0.921 | S. cerevisiae deletion strains, locus YNL250W, strain rad50, hits give low values 0.939 | S. cerevisiae deletion strains, locus YNL271C, strain bni1, hits give low values 0.937 | S. cerevisiae deletion strains, locus YNL298W, strain CLA4, hits give low values 0.934 | S. cerevisiae deletion strains, locus YNL322C, strain KRE1 (second series), hits give low values 0.969 | S. cerevisiae deletion strains, locus YNR049C, strain mso1, hits give low values 0.97 | S. cerevisiae deletion strains, locus YNR052C, strain pop2, hits give low values 0.944 | S. cerevisiae deletion strains, locus YOL012C, strain htz1 0.489 | S. cerevisiae deletion strains, locus YOL147C, strain pex11, hits give low values 0.94 | S. cerevisiae deletion strains, locus YOR001W, strain rrp6, hits give low values 0.917 | S. cerevisiae deletion strains, locus YOR061W, strain CKA2, hits give low values 0.955 | S. cerevisiae deletion strains, locus YOR069W, strain VPS5, hits give low values 0.979 | S. cerevisiae deletion strains, locus YOR070C, strain gyp1, hits give low values 0.934 | S. cerevisiae deletion strains, locus YOR080W, strain dia2, hits give low values 0.957 | S. cerevisiae deletion strains, locus YOR106W, strain vam3, hits give low values 0.887 | S. cerevisiae deletion strains, locus YOR136W, strain idh2, hits give low values 0.954 | S. cerevisiae deletion strains, locus YOR144C, strain elg1, hits give low values 0.938 | S. cerevisiae deletion strains, locus YOR231W, strain MKK1, hits give low values 0.881 | S. cerevisiae deletion strains, locus YOR265W, strain rbl2, hits give low values 0.952 | S. cerevisiae deletion strains, locus YOR316C, strain cot1, hits give low values 0.939 | S. cerevisiae deletion strains, locus YPL106C, strain sse1, hits give low values 0.856 | S. cerevisiae deletion strains, locus YPL240C, strain hsp82, hits give low values 0.951 | S. cerevisiae deletion strains, locus YPL241C, strain CIN2, hits give low values 0.985 | S. cerevisiae deletion strains, locus YPL256C, strain CLN2, hits give low values 0.882 | S. cerevisiae deletion strains, locus YPR119W, strain clb2, hits give low values 0.969 | S. cerevisiae deletion strains, locus YPR141C, strain kar3, hits give low values 0.975

From PubChem BioAssay AID1159580 (chemical genetic matrix, 2015)
